This note sets out measurements from PubChem BioAssay AID1159524 (National Center for Advancing Translational Sciences (NCATS), 2015).

Screen size: about 410,000 compounds; about 5,100 (1.2%) were called active. Entries that show only a call come without a potency. Inconclusive results (about 8%) are left out. The call rests on the fitted dose curve; tested in HEK293T cells. Many of the other results were omitted from the sample, so actives are more common in it than they were.
Potency means the concentration at half of the fitted maximal effect.

The nature of the assay: High Throughput Screening for Foot and Mouth Disease Virus Antivirals. Further: read-out not given here; nearly all actives have a fitted effect of over 45% in size. The settings on record: FMDV antiviral cell-based qHTS; series mostly up to 57.9 µM.
With `COc1ccc(-c2c(C)c3ccc(O)c(CN4CCCC4)c3oc2=O)cc1OC`, the Potency result was “inactive”.

In the case of `O=C(Nc1cc(C(=O)Nc2ccc(S(=O)(=O)O)cc2)cc(C(=O)Nc2ccc(S(=O)(=O)O)cc2)c1)Nc1cc(C(=O)Nc2ccc(S(=O)(=O)O)cc2)cc(C(=O)Nc2ccc(S(=O)(=O)O)cc2)c1`, the Potency result is “inactive”.

As for `CC(=O)c1c(C)[nH]c(C(=O)OCC(=O)Nc2sc3c(c2C#N)CCCC3)c1C`, the Potency was 17.8 µM (active).

`Cc1ccc(C(=O)COC(=O)CCCC(=O)NC2CCCCC2)cc1[N+](=O)[O-]`: the Potency entry is “inactive”.

For the compound `CCc1ccc2oc(-c3ccc(C)c(NC(=O)/C=C/c4ccco4)c3)nc2c1`, the Potency result is “inactive”.

For the compound `COc1ccccc1N1CCN(CCCNC(=O)c2cnn(-c3ccccc3Cl)c2C2CCN(C(=O)OC(C)(C)C)CC2)CC1`, the Potency entry was “inactive”.

In the case of `Cc1ccc(Cn2cc(CCC(=O)NCc3ccc(OC(C)C)cc3)c3ccccc32)cc1`, the Potency entry was “inactive”.

For the compound `Cc1ccc(CS(=O)(=O)CCC(=O)NC2CC2)cc1`, the Potency result was “inactive”.

`Cc1cccc(-n2c(SCC(N)=O)nc3c(oc4ccccc43)c2=O)c1`: the Potency entry is “inactive”.

Take `Cc1ccc(C(NC(=O)C2CCN(CCOc3ccc(Cl)cc3Cl)CC2)c2ccccn2)cc1` (centres undefined): the Potency result was “inactive”.

In the case of `Cc1cccc(CC(=O)Nc2cccc(-c3cn4cccnc4n3)c2)c1`, the Potency result was “inactive”.

Regarding `O=C(c1cnccn1)N1CCC2(CCN(Cc3cc(C(F)(F)F)cc(C(F)(F)F)c3)CC2)CC1`, the Potency result is “inactive”.

`CCCCN1C(=O)c2ccc(C(=O)Nc3ccc(S(=O)(=O)N(C)C)cc3)cc2C1=O`: the Potency is 20 µM (active).

In the case of `COCCN(C(=O)CCC(=O)Nc1ccccn1)C(C(=O)NCCC(C)C)c1ccc(OC)cc1` (centres undefined), the Potency result was “inactive”.

As for `O=C(O)CCn1cc(/C=C/C(=O)c2ccc(Cl)cc2)c(-c2cccc(Br)c2)n1`, the Potency was 25.1 µM (active).

Turning to `COc1ccc(-c2cc(C(=O)Nc3sc4c(c3C(N)=O)CCCC4)no2)cc1`, the Potency entry is “inactive”.

For the compound `COCCn1c(=O)c(CCc2ccccc2)nc2cncnc21`, the Potency entry is “inactive”.

Take `CS(=O)(=O)N1CCC[C@@]2(CCN(c3ccncc3)C2)C1`: the Potency entry is “inactive”.

For the compound `COc1cc(=O)n2c(c1C(=O)NC(C)c1ccco1)CCN(Cc1cc(C)cc(C)c1)CC2` (centres undefined), the Potency entry is “inactive”.

As for `COc1ccccc1C(=O)Nc1c(C(=O)Nc2ccc(C)cc2)oc2ccccc12`, the Potency entry is “inactive”.

For the compound `Cc1csc(OCC(=O)Nc2ccc(C)c(C)c2)n1`, the Potency result is “inactive”.

Take `CSc1ccc(C2C(C(=O)Nc3ccccc3)=C(C)Nc3nc4ccccc4n32)cc1` (centres undefined): the Potency entry is “inactive”.

Regarding `CN(C)C1=NC[C@H](Cc2ccccc2)N1CCc1ccc(F)cc1`, the Potency result was “inactive”.

Turning to `Cc1c(NC(=O)C(C)(C)C)cccc1-c1nc2ccccc2s1`, the Potency result was “inactive”.

On to `CSc1ccc(CCNC(=O)c2ccc3c(c2)nc2n3CCOC2)cc1`, for which the Potency result is “inactive”.

As for `O=C(CSc1ccccc1F)NC1CCS(=O)(=O)C1` (centres undefined), the Potency result was “inactive”.

For `CCCCCCCCCCCCCCCC(=O)OC/C=C(C)/C=C/C=C(C)/C=C/C1=C(C)CCCC1(C)C`, the Potency entry was “inactive”.

In the case of `C/C(=N\NC(=O)c1ccccc1F)c1ccccn1`, the Potency was 12.6 µM (active).

For `CCOC(=O)c1c(SCC(=O)Nc2cccc(C)c2C)nc(=O)[nH]c1C`, the Potency result is “inactive”.

For `Cc1noc(C)c1-c1cc(NCc2cccnc2)ncn1`, the Potency result is “inactive”.

Regarding `CCN(CC)S(=O)(=O)c1ccc(N(C)Cc2cccc(OC)c2OC)nc1`, the Potency was 20 µM (active).

Consider `CC(C)NC(=O)N1CC[C@@]2(CCCN(C(=O)c3ccco3)C2)C1`, for which the Potency entry was “inactive”.

As for `CCN(CC)CCCC(C)Nc1ccnc2cc(Cl)ccc12` (centres undefined), the Potency result is “inactive”.

Take `CC1=C(c2ccc(F)cc2)S(=O)(=O)N=C1N1CCC(C(=O)NCCc2ccccc2C)CC1`: the Potency result was “inactive”.

As for `COc1cc(/C=C/C2=CC(C)(C)NC(=S)N2)cc(OC)c1OC`, the Potency entry was “inactive”.

Turning to `CCC1CN(CCNC(=O)c2cccnc2C)Cc2cc(OC)ccc2O1` (centres undefined), the Potency result was “inactive”.

For the compound `NS(=O)(=O)c1ccc(CCNC(=O)CN2C(=O)c3ccccc3S2(=O)=O)cc1`, the Potency entry is “inactive”.

For `COC(=O)C1CCCCN1Cc1ccc2c(c1)CN(Cc1cc(OC)c3c(c1)OCO3)CCO2` (centres undefined), the Potency result was “inactive”.

As to `COc1cc(NC(=O)Cn2c(=O)n(Cc3ccco3)c(=O)c3oc4ccccc4c32)cc(OC)c1`, the Potency result was “inactive”.

In the case of `COc1ccccc1CNc1nc(-c2c(C)noc2C)nc2ccccc12`, the Potency result is “inactive”.

In the case of `COc1ccc(-c2csc3ncnc(Oc4ccc5c(C)cc(=O)oc5c4)c23)cc1`, the Potency entry is “inactive”.

For the compound `CCc1ccccc1NC(=O)N1CCC2(CC1)Oc1ccccc1C(=O)N2Cc1ccccc1F`, the Potency entry is “inactive”.

Consider `O=c1c2ccccc2nc(/C=C/c2ccco2)n1-c1ccccc1O`, for which the Potency entry is “inactive”.

`CC1CCN(C(=O)Cn2c(=O)n(-c3ccc(Cl)cc3)c(=O)c3c4c(sc32)CCC4)CC1`: the Potency entry was “inactive”.

For `O=C(CC(c1cccs1)N1Cc2ccccc2C1=O)Nc1ccc(F)cc1F` (centres undefined), the Potency entry is “inactive”.

For `CC(C)CCOc1ccc(C(=O)C[N+]2(C)CCOCC2)cc1`, the Potency result was “inactive”.

`CCCCCCCCCCCC(=O)O[C@H](CC(=O)O)C[N+](C)(C)C`: the Potency entry is “inactive”.

In the case of `CC(NS(=O)(=O)c1ccc(Br)cc1)C(=O)NCC1CCCO1` (centres undefined), the Potency is 1 µM (active).

Regarding `CC(=O)N1CCC2(CCCN(Cc3ccc(C#N)cc3)C2)CC1`, the Potency result was “inactive”.

For the compound `Cc1ccc(Cl)c(OCC(=O)N(C)CC(=O)Nc2ccc(N3CCOCC3)cc2)c1`, the Potency result was “inactive”.

Consider `Cc1ccc(-c2csc(NC3OC(=O)c4ccccc43)n2)cc1` (centres undefined), for which the Potency was 20 µM (active).

On to `N#Cc1nc(-c2ccc(OCc3ccccc3)cc2)oc1NCCCN1CCOCC1`, for which the Potency is 39.8 µM (active).

With `N[C@H](Cc1o[nH]c(=O)c1Cl)C(=O)O`, the Potency entry was “inactive”.

On to `CCc1nc(C)cn1S(=O)(=O)c1cc([N+](=O)[O-])ccc1Cl`, for which the Potency is 20 µM (active).

Consider `CNc1ncnc2ccc(-c3cccc(NS(C)(=O)=O)c3)cc12`, for which the Potency entry is “inactive”.

As to `CCc1noc(C)c1C(=O)NCCN1Cc2cc(OC)ccc2OC(CC)C1` (centres undefined), the Potency entry is “inactive”.

Regarding `O=C(CCl)Nc1ccc(Sc2ccc(NC(=O)CCl)cc2)cc1`, the Potency was 7.94 µM (active).

On to `COc1ccc(CCNC(=O)c2c3c(nc4ccccc24)C(=O)N(C2CCCCC2)C3)cc1OC`, for which the Potency entry is “inactive”.

Regarding `CN1/C(=C\C=C2\N=C(c3ccc(F)cc3)OC2=O)C(C)(C)c2ccccc21`, the Potency entry is “inactive”.

Take `CC(=O)OCC(=O)[C@@]1(O)CCC2C3CCC4=CC(=O)CC[C@]4(C)C3C(=O)C[C@]21C` (some centres undefined): the Potency entry is “inactive”.

For the compound `COc1cccc(N2CCN(S(=O)(=O)c3ccc4c(c3)CCCN4C(C)=O)CC2)c1`, the Potency result was “inactive”.

Regarding `CCc1ccccc1N1CC(c2nc3ccccc3n2CCCCOc2ccccc2)CC1=O` (centres undefined), the Potency result is “inactive”.

Take `c1ccc2c(c1)C(=NC1CCCCC1)NC2=NC1CCCCC1`: the Potency is 15.8 µM (active).

In the case of `Cc1[nH]c(=O)c(C(=O)/C=C/c2ccccc2)c2c1CCCC2`, the Potency is 12.6 µM (active).
